# Screens: PubChem, National Center for Advancing Translational Sciences (NCATS)
# Compounds with a hit are over-represented: about 10% of the library has one in this group of screens.
# LMNA splice mod: modulators of lamin A splicing. HeLa LMNA splicing GFP/RFP minigene ratio, 48 h. Potency, µM (highest dose often 46.1 µM), for the others: at the top dose ratio change, negative = inhibition, usual class: inhibitors. 200,000 compounds, 0.01% hits. AID 1487; active = well fitted inhibition curve with a large enough effect in the signal ratio, with a control signal flat, not every such curve was filed as active; inconclusive = small, poorly fitted or top-dose-only effect, or effect the other way, or a change in a side signal; the % refers to the signal ratio; also: potency is read from the fitted curve at half-maximal effect
#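 Read-out is the ratio of GFP to DsRed2 object intensity, acquired by 488 nm laser-scanning cytometry on HeLa lamin A-EGFP minigene reporter cells. Compound incubation 48 hrs at 37 °C in Opti-MEM with 2% FBS; DMSO 0.5% final.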
# PNC inhibitor: blocks assembly of the perinucleolar compartment; PC3M PTB-GFP, PNC prevalence imaging, 16 h; stronger effect = lower value; activity change (PNC), negative = inhibition, % at 10 µM; 140,000 compounds, 3.1% hits;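 active = readout at or below -70, meaning at least 70% loss of cells showing the perinucleolar compartment, a nuclear body marking cancer cells; inconclusive = readout between -30 and a set limit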;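 also: plate controls were DMSO wells for no effect and camptothecin positive control wells for full effect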
#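 Read-out is percentage of cells bearing a perinucleolar compartment, from automated 20x imaging of fixed, Hoechst-stained PC3M PTB-GFP cells. Cells were seeded 4 h, then exposed 16 h to compound (23 nl of library stock) in duplicate plates.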
# ALDH1A1 inh: inhibitors of human aldehyde dehydrogenase 1A1; Purified ALDH1A1, NADH fluorescence, propionaldehyde substrate; Potency, µM (doses to about 75.3 µM), for inactives: top-dose activity, negative = inhibition, most hits filed as inhibitors; 220,000 compounds, 7.3% hits;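 also: potency is read from the fitted curve at half-maximal effect; plate controls were no enzyme wells and a reference inhibitor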
# Target sequence (P00352 whole entry, looked up): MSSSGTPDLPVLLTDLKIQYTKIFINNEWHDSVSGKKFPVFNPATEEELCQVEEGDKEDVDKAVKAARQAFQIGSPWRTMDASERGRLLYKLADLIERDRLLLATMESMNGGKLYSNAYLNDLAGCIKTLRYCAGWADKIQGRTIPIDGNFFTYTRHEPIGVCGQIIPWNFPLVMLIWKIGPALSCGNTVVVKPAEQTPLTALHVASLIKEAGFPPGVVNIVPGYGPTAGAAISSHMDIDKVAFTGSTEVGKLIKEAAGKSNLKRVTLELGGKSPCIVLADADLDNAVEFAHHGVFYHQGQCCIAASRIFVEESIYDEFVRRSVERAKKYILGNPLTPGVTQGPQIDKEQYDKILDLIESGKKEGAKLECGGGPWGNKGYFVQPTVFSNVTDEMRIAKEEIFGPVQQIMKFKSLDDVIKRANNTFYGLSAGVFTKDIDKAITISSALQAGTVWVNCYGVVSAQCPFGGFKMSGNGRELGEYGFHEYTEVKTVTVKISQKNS
# KinaseGlo FLuc: Kinase-Glo luciferase inhibition (counter-screen); Q27757; Kinase-Glo luciferase, ATP luminescence, 8 min; Potency, µM (doses to about 38.3 µM), without a hit: at the top dose activity change, negative = inhibition, most hits filed as inhibitors; 200,000 compounds, 0.28% hits; active = well fitted inhibition curve with a large enough effect; inconclusive = small, poorly fitted or top-dose-only effect; also: potency is read from the fitted curve at half-maximal effect; nearly all actives have a fitted effect of over 60% in size
#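 Light output from Kinase-Glo luciferase with luciferin and 10 uM ATP in 50 mM imidazole pH 7.2, KCl, MgCl2, Tween 20, BSA; compound pin-delivered, 8-min ambient incubation, then luminescence read.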
# HPGD block: inhibitors of human 15-hydroxyprostaglandin dehydrogenase (HPGD); Potency, µM, without a hit: at the highest dose activity change, negative = inhibition, actives largely listed as inhibitors; 150,000 compounds, 4.3% hits; purified HPGD, NADH fluorescence kinetic, PGE2 substrate; P15428; AID 894; also: potency is read from the fitted curve at half-maximal effect
# Target sequence (P15428 whole entry, looked up): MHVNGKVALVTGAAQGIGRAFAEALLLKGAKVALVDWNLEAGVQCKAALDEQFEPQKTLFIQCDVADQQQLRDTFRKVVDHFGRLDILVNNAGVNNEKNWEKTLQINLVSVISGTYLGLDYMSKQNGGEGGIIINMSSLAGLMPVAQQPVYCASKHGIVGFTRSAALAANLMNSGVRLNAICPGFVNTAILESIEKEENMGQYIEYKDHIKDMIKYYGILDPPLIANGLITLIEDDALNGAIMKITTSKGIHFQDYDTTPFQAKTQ
#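 NADH formation kinetics: reaction with 30 uM PGE2 and 1 mM NAD+ (final), 20 nM enzyme, Tris-HCl pH 8 with Tween 20, after 15 min compound preincubation at room temperature. Fluorescence change, last versus first of five reads.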
# The depositor's hits bear a star; ? = inconclusive; . = no result given; [ ] = remark or other dose. Unless noted, calls follow the shape of the dose curve; as a rule, active = well fitted inhibition curve with a large enough effect (not every such curve was filed as active); inconclusive = small, poorly fitted or top-dose-only effect, or another doubt; inactive = no such curve, though single readings can be large or run the other way. Unless noted, % is scaled to controls: 0 for no effect and ±100 for the full control effect.
SMILES,LMNA splice mod,PNC inhibitor,ALDH1A1 inh,KinaseGlo FLuc,HPGD block
O=C(C1CCN(C2CC(=O)N(c3ccc(F)cc3)C2=O)CC1)N1CCOCC1 (stereo not given),2.4%,59.1,7.08µM*,-5.3%,-6.5%
O=c1c2ccccc2nc(COc2ccccc2)n1/N=C/c1ccco1,8.4%,39.6,?,-4.4%,-2.3%
O=C(CNS(=O)(=O)c1ccccc1)OCC(=O)c1ccc([N+](=O)[O-])cc1,-12.2%,?,1.12µM*,4.0%,-3.5%
CN(C)c1ccc(NC(=O)C2(c3cccs3)CCOCC2)cc1,-0.6%[46 µM],.,.,.,.
COc1ccc(N2C(=O)CC(Sc3nnc(-c4ccccc4)o3)C2=O)cc1 (stereo not given),2.5%,?,1.78µM*,14.7%,22.4µM*
Cc1[nH]nc2c1C(c1ccc(-c3ccccc3C#N)o1)C(C#N)=C(N)O2 (stereo not given),-19.9%,-28.9,11.2µM*,.,.
COC(=O)CNC(=O)[C@@]1(C)C=C[C@@H](Cc2ccccc2)N1C(C)=O,.,.,22.4µM*,-24.4%,10µM*
CN(C)S(=O)(=O)c1cc(NC(=O)CN2CCOCC2)ccc1Cl,?,.,-7.3%,1.1%,.
CCOc1ccc(C(=O)/C=C/c2ccc(SC)cc2)cc1,?,12.4,-3.3%,3.2%,-26.3%
COc1ccc(C2C(C(=O)NCc3ccccn3)c3ccccc3C(=O)N2C)cc1OC (stereo not given),3.8%,-88.4*,-4.6%,-3.8%,-14.6%
Cn1cccc1Cc1nnc(SCC(=O)NCc2ccccc2Cl)n1-c1ccc(F)cc1,-5.5%,55.8,-12.6%,-0.2%,-4.5%
CC1(C)CC(=O)C2=C(C1)N(c1cccc(Cl)c1)C(=O)NC2(C(F)(F)F)C(F)(F)F,2.3%,-80.2*,-17.4%,-5.5%,-10.3%
CN(C)c1ccc(CNC(=O)CN2CCSc3ccc(S(=O)(=O)N(C)C)cc32)cc1,-11.5%[46 µM],.,.,.,.
Cc1ccc(N2CC(c3nc(-c4ccc(Cl)cc4)no3)CC2=O)cc1F (stereo not given),4.4%[46 µM],.,.,.,.
c1ccc(CN=C2NN=C(c3ccccc3)CS2)cc1,0.6%[46 µM],.,22.4µM*,-4.9%,.
CSc1ccc(NC(=O)[C@H]2CCCC[C@@H]2C(=O)O)cc1,.,.,-10.4%[13.5 µM],-2.2%[7.66 µM],-1.9%
CC1(C)CCC[C@@](C)([C@H]2CC[C@]3(C)[C@@H]2[C@H](O)C[C@@H]2[C@@]4(C)CC[C@H](O)C(C)(C)[C@@H]4[C@@H](O)C[C@]23C)O1,.,.,2.0%,2.9%[39.9 µM],-5.3%
O=C(NCCc1ccc(Cl)cc1)c1cnc2sc(N3CCCC3)nn2c1=O,8.8%[46 µM],.,.,.,.
CCOC(=O)c1sc(NCC2CCCO2)nc1C (stereo not given),-4.7%,-8.3,-4.2%,1.6%,12.6µM*
Nc1nc2c(nc(Sc3ccc(Cl)cc3)n2C2OC(CO)C(O)C2O)c(=O)[nH]1 (stereo not given),-11.5%,.,1.3%,-0.2%,-15.1%
C=CCNC(=O)c1ccc(-c2nc(-c3ccc(Cl)cc3Cl)cs2)cc1,-1.8%,-21.0,1.3%,1.5%,3.98µM*
Cc1ccc(CCNC(=O)c2ccc3c(c2)N(Cc2cccc(Cl)c2)C(=O)c2ccccc2S3(=O)=O)cc1,-5.3%[46 µM],.,.,.,.
CSc1ccc(S(=O)(=O)Nc2ccc(NC(C)=O)cc2)cc1,-2.5%,-8.3,?,13.0%,-3.4%
CN1CCN(c2ncc3nc(-c4cc(F)cc(F)c4)c(=O)n(CCc4ccccc4)c3n2)CC1,11.2%,.,?,.,.
O=C(NCc1ccco1)c1ccc(Br)s1,6.1%,-14.5,?,-5.3%,15.8µM*
SMILES,LMNA splice mod,PNC inhibitor,ALDH1A1 inh,KinaseGlo FLuc,HPGD block
S=C(Nc1ccccc1)Nn1cnnc1,-5.6%,0.0,6.31µM*,1.8%,14.1µM*
COc1ccc(-n2nnnc2SCC(=O)c2ccc3c(c2)OCCO3)c(OC)c1,?,?,?,-4.1%,-15.3%
CCOc1ccc(N2C(=O)CC(NCCc3ccncc3)C2=O)cc1 (stereo not given),-4.1%,?,?,-5.7%,-6.3%
Cc1cc(C)c(C#N)c(SCS(=O)Cc2ccccc2)n1 (stereo not given),?,47.8,8.91µM*,-1.4%,?
Cc1cccc(OCCn2nc(C(=O)O)c3ccccc3c2=O)c1,13.6%,-26.8,-11.8%,-4.0%,28.2µM*
CCn1cc(S(=O)(=O)c2ccccc2)c(=O)c2cc(F)c(N3CCCC3)cc21,-13.3%[46 µM],.,.,.,.
O=C(NCc1ccco1)c1ccc(N2CCCCC2)c([N+](=O)[O-])c1,?,?,?,-3.8%,31.6µM*
C=CCOC(=O)N[C@H](C[N+](=O)[O-])c1ccccc1,.,.,9.1%,2.6%,-11.0%
Cc1ccccc1C(=O)NC(=S)Nc1sc2c(c1C#N)CCCC2,?,?,6.31µM*,6.6%,-24.0%
CC(C)=CCC/C(C)=C/C=C/C1=CC2(C)CC1(C)C(/C=C(\C)CCC=C(C)C)CC2=O (stereo not given),.,.,-14.1%[13.5 µM],.,.
Cc1cc(N2CCN(C(=O)OC(C)(C)C)CC2)n2ncnc2n1,-10.7%,-88.5*,-13.7%,.,.
C[n+]1cc[nH]c1SCC(=O)c1ccc(Cl)cc1,.,.,18.9µM*,-11.7%,.
CCCC[C@@H]1C[C@H]1C(NC(=O)c1cccs1)c1ccccc1C(F)(F)F (stereo not given in full),.,.,-10.5%,-1.3%,?
O=C(CSCc1ccccc1)N1CCN(C(=O)c2ccco2)CC1,-10.2%,-100.0*,?,-0.6%,-20.4%
O=S(=O)(Nc1cccc(-c2ccc(N3CCOCC3)nn2)c1)c1ccc(F)c(C(F)(F)F)c1,-15.6%[46 µM],.,.,.,.
O=C(NNS(=O)(=O)c1ccccc1)c1cccnc1,.,.,8.3%[13.5 µM],-2.9%[7.66 µM],-7.3%
CO[C@]12C(COC(N)=O)C3=C(C(=O)C(C)=C(N)C3=O)N1CC1NC12 (stereo not given in full),.,.,-3.1%,-11.3%,-10.8%
COCCSc1ccccc1C(=O)Nc1cc(C)on1,3.5%,?,?,0.8%,31.6µM*
CC(=O)OCC1OC(C#Cc2ccccc2)C=CC1OC(C)=O (stereo not given),.,.,-10.2%[13.5 µM],.,.
O=C(CN1C(=O)c2ccccc2C1=O)NCCc1c[nH]c2ccccc12,4.3%,6.2,5.5%,0.0%,-13.5%
Cc1cc(C)n2nc(CC#N)c(C#N)c2n1,-1.4%[9.22 µM],.,?,-1.5%,.
O=C(Oc1oc(-c2ccco2)nc1C=Nc1ccccc1)c1ccoc1,8.5%,?,?,-4.5%,5.01µM*
COc1ccccc1/C=C/C=N/n1c(-c2n[nH]c3c2CCC3)n[nH]c1=S,.,.,8.91µM*,.,.
CCN(CC)c1nn2c(=O)c(C(=O)NCc3ccccc3Br)cnc2s1,-6.9%[46 µM],.,.,.,.
